Reference: PubChem BioAssay AID911 (National Center for Advancing Translational Sciences (NCATS), 2007)
Some of the results follow. Where a call stands in place of a potency, no number is given. Records with an inconclusive call do not appear. Active and inactive are the calls of the source. Calls follow the shape of the full dose curve.

biological target: Microtubule-associated protein tau (Homo sapiens) (UniProt P10636); experiment: Tau ThS binding assay; settings: recombinant tau filaments, Thioflavin S fluorescence displacement
Sequence (P10636 whole entry, looked up): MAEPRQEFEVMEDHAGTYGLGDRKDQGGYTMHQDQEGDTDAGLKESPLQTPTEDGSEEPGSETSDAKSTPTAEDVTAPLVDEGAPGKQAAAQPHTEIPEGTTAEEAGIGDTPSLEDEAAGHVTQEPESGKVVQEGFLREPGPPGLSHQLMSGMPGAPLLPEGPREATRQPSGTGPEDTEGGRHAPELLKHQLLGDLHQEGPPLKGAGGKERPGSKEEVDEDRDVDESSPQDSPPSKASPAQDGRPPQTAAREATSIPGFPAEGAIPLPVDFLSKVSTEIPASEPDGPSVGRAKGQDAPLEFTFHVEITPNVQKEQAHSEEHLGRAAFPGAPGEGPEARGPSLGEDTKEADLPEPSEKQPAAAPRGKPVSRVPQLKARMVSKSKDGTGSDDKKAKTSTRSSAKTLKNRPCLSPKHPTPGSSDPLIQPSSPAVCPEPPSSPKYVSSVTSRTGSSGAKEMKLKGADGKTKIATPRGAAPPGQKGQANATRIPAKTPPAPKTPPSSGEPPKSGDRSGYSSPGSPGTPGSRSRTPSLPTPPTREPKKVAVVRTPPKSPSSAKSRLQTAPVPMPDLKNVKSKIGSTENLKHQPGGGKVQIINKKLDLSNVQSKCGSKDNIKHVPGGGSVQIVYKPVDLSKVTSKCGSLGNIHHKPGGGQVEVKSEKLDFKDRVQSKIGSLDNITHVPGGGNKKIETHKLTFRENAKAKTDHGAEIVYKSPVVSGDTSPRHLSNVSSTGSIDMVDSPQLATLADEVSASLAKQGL
Excerpt: NIH Molecular Libraries Screening Centers Network [MLSCN] NIH Chemical Genomics Center [NCGC] MLSCN Grant: 1 X01 MH079825-01 Assay Provider: Jeffrey A. Kuret, Ohio State University NCGC Assay Overview: This assay is a confirmation study for the qHTS Assay for Tau Filament Binding (PubChem AID 596). Tau monomers form filaments in vitro in the presence of arachidonic acid. The dye Thioflavine S (ThS) binds to tau filaments and upon binding, increases in fluorescence several fold. Small molecules that displace ThS binding or prevent filament binding are identified by a reduction in ThS fluorescence.
NCGC Assay Protocol Summary The assay was performed in 96-well round bottom opaque plates (VWR, West Chester, PA) in 100 uL final volume. Recombinant His6-htau40 was diluted to 5 uM in assembly buffer (10 mM HEPES, pH 7.4, 100 mM NaCl, 5 mM dithiothreitol) containing 50 uM arachidonic acid inducer. ThS probe was then added to a final concentration of 10 uM with test compounds assayed at nine 3-fold dilutions beginning at 10 uM final concentration. Each compound was tested at least twice in separate assays. Controls without protein or without compound were included on each plate. […] Fluorescence (ex = 440 nm; em = 485 nm) was measured after brief shaking (10 s) in a FlexStation plate reader (Molecular Devices, Sunnyvale, CA) operated at sensitivity 10, automatic PMT. […]

Structure (SMILES)	Potency	outcome
Oc1ccc(O)c2c(O)cccc12	4.97 µM (active)	
O=C(CCCCn1c(=O)[nH]c2ccccc2c1=O)NCc1ccc2c(c1)OCO2		inactive
